A selection: hits, their analogues and other compounds. The true share with any hit is near 1.8%.
Gli-Sufu antag = Gli-Sufu pathway antagonism; 340,000 compounds, 0.74% hits; AID 588413; Sufu-KO-LIGHT fibroblasts, Gli luciferase reporter luminescence; inhibition, % at 5 µM;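 active means inhibition above about 55%, limit read from the data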;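 further: 0% = DMSO-treated cells and 100% = wells with medium but no cells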
697 NFkB inh = lowers PMA/ionomycin-induced NF-kB signal in 697 B cells; 697 B-cell NF-kB luciferase reporter, 16 h; inhibition, % at 4 µM; 330,000 compounds, 0.33% hits; in the data active means inhibition above about 35%
Beta cell apopt = blocks beta cell apoptosis; 300,000 compounds, 0.8% hits; INS-1E cytokine-induced death, ATP luminescence, 48 h; percent of positive-control rescue, neutral wells zero; protection from apoptosis, % (concentration not given with the values); AID 435005;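 active means Every replicate reaches about 75%, or at least half do and their mean reaches it too, limit read from the data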;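 further: 0% = cytokine-treated negative control wells and 100% = positive control rescue; higher means more ATP so stronger rescue from cytokine killing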
Jurkat NFkB inh = lowers PMA/ionomycin-induced NF-kB signal in Jurkat cells. PMA/ionomycin-induced NF-kB luciferase reporter, luminescence. inhibition, % at 4 µM. 330,000 compounds, 0.53% hits. AID 435003; in the data active means inhibition above about 50%
Jurkat NFkB conf = inhibitors of the PMA/ionomycin-induced NF-kB reporter in Jurkat cells, retest; Jurkat NF-kB luciferase, 16 h; 2,700 compounds, 27% hits; AID 435020; shares compounds with Jurkat NFkB inh; inhibition, % at 4 µM;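 active means inhibition reaching about 45% at 4 µM in either replicate, limit read from the data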;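 further: plate controls were PMA/ionomycin stimulated DMSO wells for no effect and unstimulated DMSO wells for full effect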
Active calls of the source: *; . = not tested or not shown.

SMILES	Gli-Sufu antag	697 NFkB inh	Beta cell apopt	Jurkat NFkB inh	Jurkat NFkB conf
O=C1CCCc2nc(N3CCc4ccccc43)ncc21	-69	-231	-6	-179	-120
O=C(Nc1csc([N+](=O)[O-])c1)Nc1c(Cl)cccc1Cl	6	24	-15	18	.
O=C(Nc1nc2ccccc2[nH]1)c1cccc(Br)c1	-16	-207	31	-152	-115
COC(=O)c1[nH]c2c(c1C)C(=O)CC(c1cccs1)C2 (configuration not stated)	30	0	17	56*	54*
Cc1ccc(S(=O)(=O)Nc2cccc(-c3ccc4nncn4n3)c2)cc1	8	-8	12	59*	48*
COc1ccccc1N(CC(=O)Nc1cccc(C(F)(F)F)c1)S(C)(=O)=O	-2	5	.	-4	.
O=C(C#Cc1ccccc1)c1ccco1	-7	-62	100*	51*	18
COc1ccc(NC(=O)/C(Cl)=C(/Cl)S(=O)Cc2ccccc2)cn1 (configuration not stated)	66*	-131	104*	95*	98*
CN(C)CCCNc1c2ccccc2nc2ccccc12	-23	35	109*	99*	-57
Cc1ccc(C)c(CSc2nc3[nH]ncc3c(=O)[nH]2)c1	27	-30	-4	66*	46
O=C(CN1C(=O)/C(=C\c2ccccc2Br)Oc2ccccc21)NCCCN1CCOCC1	24	-2	7	-5	.
O=C(CSc1nccn(-c2ccc(Br)cc2)c1=O)NC1CCCC1	-14	-38	-16	14	.
CC1=C([N+](=O)[O-])C(c2ccccc2)C2=C(N1)c1ccccc1C2=O (configuration not stated)	31	17	16	61*	47*
CCOc1ccc(NS(=O)(=O)c2ccc(C(=O)N3CCN(c4ncccn4)CC3)cc2)cc1	28	-31	11	20	.
CCOC(=O)c1c(NC(=O)COC(=O)c2cc(OC)c(OC)cc2[N+](=O)[O-])sc(C)c1CC	3	-6	-3	6	.
Nc1ccc(N=Nc2ccc(N)cc2)cc1	-32	-246	11	-96	.
COc1cccc(-c2nc(-c3ccccn3)no2)c1	-14	-41	.	20	.
COc1ccccc1CNc1ncccc1[N+](=O)[O-]	-3	-13	-2	9	.
COc1cccc(-c2noc(-c3cccs3)n2)c1	-70	-249	4	-152	-123
O=S(=O)(/N=C/c1ccccc1O)c1cccs1	6	6	.	-7	.
Cc1ccc(-c2nc(N)n(C(=O)Cc3ccccc3)n2)cc1	-6	-3	5	-10	.
COC(=O)c1c(-c2ccc(F)cc2)csc1NC(=O)c1ccco1	3	-153	4	-65	.
COc1ccccc1N1CCN(c2ccnc3cc(Cl)ccc23)CC1	14	-41	38	68*	25
CN(C)c1ccc(/C=N\Nc2ccccn2)cc1	-92	-193	32	-185	-60
CCCc1cc(C(=O)N/N=C/c2ccc(CC)s2)c2ccccc2n1	2	-30	12	56*	48
SMILES	Gli-Sufu antag	697 NFkB inh	Beta cell apopt	Jurkat NFkB inh	Jurkat NFkB conf
Cc1ccc(NC(=O)CN(C)C(=O)COc2cccc3ccc(C)nc23)cc1	7	-5	-1	-192	13
COc1ccccc1-n1c(SCC(=O)N2CCOCC2)nc(O)cc1=O	-12	0	-7	-11	.
Cc1ccnc(NC(=S)NC(=O)c2cccs2)c1	-139	-181	1	-201	-83
CCC(NC(=O)CCC(=O)N1CCN(S(=O)(=O)c2ccc(C)cc2)CC1)c1ccc(C)cc1 (configuration not stated)	0	-3	0	2	.
COc1ccc2cc(C(=O)N3CCN(c4ccccc4F)CC3)[nH]c2c1	.	-3	1	-52	.
O=C(Nc1ccc(N2CCCC2)cc1)c1ccccc1F	-44	-99	4	-60	.
Cn1c(C(=O)Nc2ccc3c(c2)OCO3)cc2sccc21	-61	-140	3	-160	-63
O=C(NN=C1CCCCCC1)c1ccncc1	0	20	-1	6	.
Cn1cccc1/C=N/NC(=O)c1cc(-c2cccs2)nc2ccccc12	-1	-15	10	53*	4
Cc1ccc2oc(C(=O)Nc3cc(C)on3)c(C)c2c1	-132	-47	0	-169	-75
CC(=O)c1ccc(NC(=O)COC(=O)c2ccc(F)cc2F)cc1	-11	1	2	10	.
O=C(O)C(=O)/C(=C\c1ccc(Cl)cc1)c1ccc2ccccc2n1	-22	-84	0	-156	-54
Cc1c(C(=O)C(=O)N2CC=C(c3ccccc3)CC2)c2ccccc2n1C	4	-52	-6	53*	20
Cc1cc(-c2ccc(C)c(S(=O)(=O)N3CCN(c4ccc([N+](=O)[O-])cc4)CC3)c2)on1	-11	-9	-6	54*	64*
CCc1ccc(-c2cn(C3CCCCC3)c(=S)[nH]2)cc1	30	-36	24	-80	.
Cc1cc(-c2ccc(C)c(S(=O)(=O)NCCCN3CCN(c4ccccc4)CC3)c2)on1	47	-26	20	15	.
CCN(CC)c1ccc(/C=N/NC(=O)c2ccco2)cc1	-49	.	-3	.	.
Cc1cccc(NC(=O)CSc2nc(C3CC3)nc3ccccc23)c1	-40	-3	0	14	.
Oc1cccc(Nc2nc(NCC3CCCO3)c3ccccc3n2)c1 (configuration not stated)	38	-96	.	-6	.
c1ccc(CNc2nc(-c3cccs3)nc3ccccc23)nc1	5	5	-4	3	.
COc1ccc(N=Nc2ccc(O)c3ncccc23)cc1	61*	-122	104*	74*	-14
COc1ccc(CC(=O)NCCS(=O)(=O)N2CCN(c3ccc(F)cc3)CC2)cc1OC	-10	-10	.	2	.
COc1ccc(C(=O)N(C)Cc2cnn(Cc3ccccc3)c2)cc1S(=O)(=O)N1CCOCC1	-14	-48	14	54*	44
O=C(Nc1ccc2oc(-c3ccncc3)nc2c1)c1ccccc1F	-17	-39	7	-29	.
Cc1ccc(CN(C(=O)c2csnn2)C(C(=O)NC2CCCC2)c2ccco2)cc1 (configuration not stated)	0	-5	3	5	.
SMILES	Gli-Sufu antag	697 NFkB inh	Beta cell apopt	Jurkat NFkB inh	Jurkat NFkB conf
O=C(Cn1nc(CNc2ccc(Cl)cc2)[n+]2c1CCCCC2)c1ccccc1	9	-19	4	-19	.
Cn1c(=O)[nH]c2cc3ccccc3cc21	8	21	2	-12	.
CCOC(=O)c1[nH]c(C)c(C(=O)OCC(=O)NC(C)c2ccc(F)cc2)c1C (configuration not stated)	-7	-69	10	60*	51*
NNC(=O)CNC(c1ccccc1)c1cc(Br)ccc1NC(=O)CCN1CCOCC1 (configuration not stated)	10	-3	.	2	.
COc1ccc(C=C2c3ccccc3C(=O)c3ccccc32)c(OC)c1	.	13	8	66*	61*
CC1=C(C)/C(=N\OS(=O)(=O)c2ccccc2)C=CC1=O	15	-69	113*	55*	18
Cc1cccc(OCC(=O)Nc2cc(C)ccc2O)c1	21	29	-5	72*	55*
CC(C)(C)c1ccc(C2=CC(c3ccccc3F)n3ncnc3N2)cc1 (configuration not stated)	-16	-25	-6	-7	.
